Test results taken from the supplement of paper PMC3334620.
The full ranking holds about 33,000 sequences; the median of “E-score (-0.5 to 0.5)” is about -0.032, and the highest 2% start at about 0.36. Many of the other results were omitted from the sample, so the highest values are more common in it than they were.

Molecular target: T1, Sko1 (UniProt Q02100)
T1 sequence: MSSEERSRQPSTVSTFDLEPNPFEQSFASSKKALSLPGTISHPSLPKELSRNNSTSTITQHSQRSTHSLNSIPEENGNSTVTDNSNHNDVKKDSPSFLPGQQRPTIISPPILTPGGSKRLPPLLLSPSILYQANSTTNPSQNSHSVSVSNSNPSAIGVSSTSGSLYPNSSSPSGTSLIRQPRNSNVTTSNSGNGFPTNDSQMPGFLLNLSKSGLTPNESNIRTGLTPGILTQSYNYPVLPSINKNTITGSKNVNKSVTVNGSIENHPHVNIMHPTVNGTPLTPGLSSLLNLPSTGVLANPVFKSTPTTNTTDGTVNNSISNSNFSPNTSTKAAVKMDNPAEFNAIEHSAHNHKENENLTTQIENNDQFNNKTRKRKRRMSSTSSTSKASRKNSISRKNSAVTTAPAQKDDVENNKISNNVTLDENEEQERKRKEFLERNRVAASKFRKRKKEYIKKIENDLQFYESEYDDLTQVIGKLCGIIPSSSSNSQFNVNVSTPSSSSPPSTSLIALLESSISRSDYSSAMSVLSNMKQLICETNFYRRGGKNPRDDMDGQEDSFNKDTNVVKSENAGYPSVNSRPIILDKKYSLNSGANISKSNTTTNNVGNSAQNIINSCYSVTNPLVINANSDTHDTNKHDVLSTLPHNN
Test: PBM E-score (8-mer binding enrichment) (E-score (-0.5 to 0.5)); higher = stronger / more preferred TF binding
Conditions: protein concentration: 200 nM; construct: GST-full length
Method: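 Universal 'all 10-mer' protein binding microarrays (Agilent AMADID 015681) probed with GST-tagged S. cerevisiae TFs (full-length or DBD) made by in vitro transcription/translation (PURExpress), about 100-200 nM. Bound TF was detected with fluorescent anti-GST. Each ungapped 8-mer (which stands for itself and its reverse complement) is scored by the PBM enrichment score (E-score), a modified Wilcoxon-Mann-Whitney statistic from -0.5 to +0.5, computed with the Universal PBM Analysis Suite. Scale: above 0.35 generally sequence-specific binding.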

Sequence | PBM E-score
ACGTGGGG | 0.316
ATGGTGGC | -0.29
ACGCCATG | 0.368
CACGTCGA | 0.278
GGGACGCA | 0.0981
CGTAATCC | 0.405
CGTTCTAA | 0.131
ACGCACAA | 0.262
GGGGAGTA | -0.124
GTATTGCA | 0.0688
ACGATAGT | 0.295
TAACGCAA | 0.312
ATTACGCG | 0.431
AACGCAAC | 0.289
GGACACTA | -0.125
TACGTTCA | 0.374
CTGATCGC | -0.0786
AGTGATGA | 0.21
ATTCACTG | 0.0188
AAGTGTAT | 0.0856
GGGTCATA | -0.0307
CTTACGTA | 0.489
AACGTAAG | 0.397
GACACGTA | 0.44
ACGCGGAA | 0.0704

Sequence | PBM E-score
TACACCGA | -0.177
CTAACGTC | 0.338
CGCCTACC | -0.145
AATCGTCT | 0.0851
AAGGTTAA | 0.06
GTACATGA | 0.184
ACGACGGG | 0.0518
ACTGACGC | 0.334
TCAAGTGA | 0.087
TATCTGGA | -0.215
GGAGGCCC | -0.241
CATACGCC | 0.182
AGGTTAAA | -0.104
AAGTTTTA | 0.142
ATACTTTC | 0.0725
CAACTTAC | 0.0405
AGTCGTCC | -0.114
AGGGCGAT | -0.0344
CGTAACAC | 0.374
AGTATATA | 0.254
CATGACAA | -0.00914
CTACGGAG | -0.193
CGCCCGGA | -0.211
CCCGGTAA | -0.206
CGTCGTCA | 0.362

Sequence | PBM E-score
CTACGTGA | 0.404
GTGCGTGA | 0.274
ACAGTCTG | -0.171
ACCACGAA | 0.131
CATGACTC | -0.0516
AGTCAGAG | -0.142
CCAAAGAC | -0.098
AGTAGTCC | 0.0244
ACCGTCAG | -0.0341
ACGTTACC | 0.297
AGTCACTC | -0.0377
ACGAGCAG | -0.0309
CTTCGTTA | 0.161
ATGACGCA | 0.492
AAGTGACT | -0.0253
AGTCGTTA | 0.0683
TCGTAACA | 0.275
ACGTGATA | 0.409
ACGTATGA | 0.473
ACCGTCAA | 0.00527
AGCTCTTA | 0.0315
GCAAAGAC | 0.00382
ATAGCGAG | -0.0959
ACATCTCT | 0.0591
ACGTATCG | 0.452

Sequence | PBM E-score
CCACGTCC | 0.109
AACTGAAG | 0.0972
AGCGTATC | -0.0128
AAAAGAAT | 0.115
GGATTCTA | -0.0972
CCGTACAC | -0.0557
ATGCAAAC | 0.108
TACACGAA | 0.251
AGTCACTA | 0.0867
GCGACGTA | 0.413
GCTAGAGA | -0.0277
CTTAATGC | 0.0192
CGAGTCGC | -0.243
AAATGACG | 0.481
ACGCCGTC | 0.192
CCGTAAAA | 0.053
AATTACGA | 0.411
CACGTATG | 0.426
CCGTCTGA | -0.224
TAGTCCAA | -0.132
CATCATCG | 0.347
GTACGTTA | 0.395
ATAATTTA | 0.222
CGCGCTGC | -0.147
AGACTCAT | 0.183

Sequence | PBM E-score
AGCCGAAT | -0.104
ATTGGAGA | 0.0978
ACGTGGAC | 0.33
AGCCTTTA | 0.0785
CCTCATTC | -0.0556
ACGTCAAA | 0.447
CTGTGCTC | 0.0303
CAGATCTC | -0.196
ATACGCGA | 0.281
AGCTGTGG | -0.296
CGGACTGC | -0.0639
GGCGCACC | -0.36
GAACTCTA | -0.0173
ATCAGATC | -0.0621
ATCTAGAG | -0.0987
AGGACGTC | 0.363
GGTAACTA | 0.0515
CCGTCATC | 0.36
CGCAGTAC | 0.118
ACGTTTCC | 0.294
GTCGTCAA | 0.239
CCGTGGTA | -0.172
CATCATCA | 0.361
CCACGTCA | 0.477
ATGCCCTG | -0.17

Sequence | PBM E-score
ATGTCATG | 0.403
CCGATTCC | -0.0807
GGCGTGCA | -0.0639
GCCTAGAA | -0.121
AACCGCGC | -0.0849
GATCGTCA | 0.321
CGAGTTCA | 0.00744
CATCCCTA | -0.124
CCGCTCCG | -0.269
TACACGGA | 0.142
AGTCAACG | 0.0691
ACCTGTCC | -0.267
ACACTCAG | -0.0491
CATTGACA | -0.0852
CGGCTACG | 0.243
ACGCCCAG | -0.0834
GCGGACGC | -0.0227
CGTAAGAA | 0.349
GTCACGGA | 0.126
CAGTCATC | -0.204
CGTCAGAA | 0.37
AGTTAGCG | 0.113
GTCATAAA | 0.364
AACGTTCT | 0.167
TCACGTAA | 0.472

Sequence | PBM E-score
GTAGTTGA | 0.173
AGTGCTGG | -0.111
GGTAATCA | 0.0412
CAAACGTC | 0.329
CTGACGTA | 0.489
ATAACGTA | 0.461
GAGGTAAC | 0.0793
CGTCAATA | 0.359
ACACGTAT | 0.463
CACGTACC | 0.407
ATGACGGG | 0.338
AAACCTGC | -0.203
ATCGTCGC | 0.0155
GGCGTACA | -0.0526
CAAACCAA | -0.0239
CCGTAAAC | 0.104
AGTCACGC | 0.167
GCACGTTA | 0.274
TGTCATAA | 0.325
AAGGTAAG | -0.00253
AAGACGCG | -0.115
GTCACGCA | 0.25
CATCATAC | 0.377
CAGCAGGC | -0.22
ATGGCAGG | -0.281

Sequence | PBM E-score
CTACGCGA | 0.167
ATTACTCG | 0.204
ATCATGAC | 0.407
CTCAGCCC | -0.249
ATCCACTA | -0.0731
AGTCATTA | 0.032
AGGCCTGC | -0.301
AAAGACGA | 0.172
ACGACGGA | 0.0966
AGGGCGAC | -0.2
ACGTTAGC | 0.352
CCTCACCC | -0.148
GGTAACCA | -0.101
AAAACGTA | 0.449
CATCATGG | 0.132
ATTGCTTC | -0.109
AAGGATCG | 0.0147
AGCACGAG | -0.0498
ACTAGAGA | -0.0523
CCTGCGGC | -0.427
ATAATCTA | 0.189
ATCACGGA | 0.126
CTACATTA | 0.00265
CATCATAG | 0.361
CAGTCTTC | -0.187

Sequence | PBM E-score
GTTTTGTA | 0.262
CATAATAC | 0.3
CCGCAATA | 0.0923
GGACATCA | 0.205
TCGTAGCA | 0.217
CATGCCTC | 0.0373
CGTCAGAG | 0.429
AACAGTGG | -0.244
AAATTGGA | 0.0977
CCACGCAA | 0.308
GTACGCGA | 0.277
AATCATAG | 0.126
CCGTACGC | 0.0653
CGGTGGAA | -0.188
AACTCCTT | -0.0253
AGCTTGCA | 0.0429
CTCCGTAA | 0.0488
AGATGACG | 0.476
CCGTCTAC | 0.0306
